Laboratory results from the supplement of paper PMC10646978.
± gives the standard deviation.

Columns and labels:
Conditions in all cases: modulator concentration 10 µM
[1] = tested on: RAW-Dual (murine macrophage reporter line); assay: NF-kB reporter (SEAP) activity fold change vs agonist alone; higher = enhanced NF-kB activity
In short: (§1)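 Overnight stimulation with a PRR agonist followed pre-incubation for 1 hour at 37 °C with compound at 10 μM final. This was done in RAW-Dual murine macrophage reporter cells seeded at 50 000 per well in 384-well plates. NF-κB (SEAP, QUANTI-Blue absorbance at 620 nm) and IRF (Lucia luciferase, QUANTI-Luc luminescence) were read from the supernatant. Each reporter's fold change relative to the mean agonist-only control on the same plate was averaged over replicate plates.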

[2] = tested on: RAW-Dual (murine macrophage reporter line); assay: IRF reporter (Lucia luciferase) activity fold change vs agonist alone; higher = enhanced IRF activity
In short: as §1

[3] = tested on: RAW-Dual (murine macrophage reporter line); assay: viability score (confluency relative to resting cells, overnight) (fraction); higher = more viable, active = viable (0.7 or more)
In short: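 RAW-Dual macrophages in 384-well plates were treated overnight with compound at 10 μM final. IncuCyte imaging recorded confluency, and IncuCyte software built two confluency masks across every imaged well. The viability score expresses confluency relative to resting cells and was judged against a cutoff, which a compound met only if both masks exceeded 70% of resting cells.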

[4] = agonist: CpG ODN 1826 0.5 ug/mL

Row | SMILES | NF-kB reporter [1, 4] | NF-kB reporter ([1]; agonist: LPS 0.1 ug/mL) | NF-kB reporter ([1]; agonist: MPLA […]) | IRF reporter ([2]; agonist: 3'3'-cGAMP 10 ug/mL) | IRF reporter ([2]; agonist: LPS 0.1 ug/mL) | IRF reporter ([2]; agonist: MPLA […]) | viability score [3]
1 | CC(=O)O.NCc1ccc(S(N)(=O)=O)cc1 | 1 ± 0.1 | 1.01 ± 0.052 | 0.992 ± 0.058 | 0.914 ± 0.065 | 0.96 ± 0.12 | 1.02 ± 0.092 | 1.01 (active)
2 | O=C(CSC1CC(=O)N(c2ccc(C(=O)O)cc2)C1=O)Nc1ccc(Cl)cc1 (centres undefined) | 0.921 ± 0.11 | 0.931 ± 0.16 | 1.05 ± 0.046 | 0.396 ± 0.085 | 0.99 ± 0.045 | 0.982 ± 0.12 | 1 (active)
3 | CCOc1ccc2nc(SC3CC(=O)N(c4cccc(Cl)c4)C3=O)sc2c1 (centres undefined) | 0.954 ± 0.091 | 1.04 ± 0.058 | 0.785 ± 0.047 | 0.778 ± 0.046 | 1.11 ± 0.079 | 1.04 ± 0.16 | 1.01 (active)
4 | CS(=O)(=O)NCc1cccc(Oc2ccc(F)cc2)c1 | 1.03 ± 0.066 | 0.955 ± 0.079 | 0.997 ± 0.029 | 1.1 ± 0.046 | 0.992 ± 0.061 | 1.03 ± 0.1 | 0.997 (active)
5 | O=C1CCCN1c1ccc(Cn2cc(-c3nc(-c4ccc(F)cc4)no3)ccc2=O)cc1 | 0.981 ± 0.15 | 1.06 ± 0.086 | 1.01 ± 0.086 | 1.02 ± 0.053 | 1.04 ± 0.066 | 1.16 ± 0.15 | 1.01 (active)
6 | COc1ccc2ccccc2c1-c1nnc2ccc(C(F)(F)F)cn12 | 0.87 ± 0.1 | 0.997 ± 0.056 | 0.854 ± 0.089 | 0.992 ± 0.036 | 1.37 ± 0.18 | 1.07 ± 0.2 | 1.01 (active)
7 | Cc1cccc(C(C)C)c1NC(=O)c1ccccc1Br | 0.951 ± 0.16 | 0.956 ± 0.085 | 0.953 ± 0.074 | 0.988 ± 0.044 | 1.28 ± 0.23 | 1.14 ± 0.12 | 0.971 (active)
8 | CCN(CC)c1ccc(C=NNC(=O)c2ccccc2C)c(O)c1 | 2.52 ± 0.2 | 1.41 ± 0.092 | 3.2 ± 0.13 | 0.442 ± 0.032 | 0.974 ± 0.11 | 0.721 ± 0.15 | 0.444 (inactive)
9 | CCOC(=O)C1=C(C)NC(C)=C(C(=O)OCC)C1c1ccc(O)cc1 | 1.41 ± 0.23 | 0.895 ± 0.083 | 1.35 ± 0.13 | 1.01 ± 0.03 | 0.971 ± 0.16 | 0.966 ± 0.099 | 0.991 (active)
10 | COc1ccc(Oc2coc3cc(OC(=O)c4ccc(Cl)c([N+](=O)[O-])c4)ccc3c2=O)cc1 | 0.82 ± 0.063 | 0.981 ± 0.052 | 1.08 ± 0.094 | 0.892 ± 0.048 | 1.29 ± 0.08 | 1.43 ± 0.14 | 1.02 (active)
11 | O=C(Oc1coc(CSc2ncccn2)cc1=O)c1ccc([N+](=O)[O-])cc1 | 0.972 ± 0.16 | 1.15 ± 0.13 | 1.03 ± 0.15 | 0.996 ± 0.03 | 1 ± 0.22 | 1.03 ± 0.1 | 0.986 (active)
12 | Cc1onc(-c2ccccc2)c1-c1ccc(S(N)(=O)=O)cc1 | 1.64 ± 0.26 | 1.08 ± 0.4 | 1.25 ± 0.3 | 1.02 ± 0.031 | 1.02 ± 0.2 | 0.898 ± 0.11 | 0.98 (active)
13 | C/C(=C(\CCOP(=O)(O)O)SC(=O)c1ccccc1)N(C=O)Cc1cnc(C)nc1N [Prestw-654] | 1.03 ± 0.19 | 1.25 ± 0.15 | 1.1 ± 0.13 | 0.943 ± 0.031 | 1.04 ± 0.15 | 1.28 ± 0.14 | 0.974 (active)
14 | CN(C)C/C=C/C(=O)Nc1cc2c(Nc3ccc(F)c(Cl)c3)ncnc2cc1O[C@H]1CCOC1 | 0.0842 ± 0.0066 | 0.28 ± 0.053 | 0.266 ± 0.033 | 0.0559 ± 0.0049 | 0.0747 ± 0.015 | 0.0463 ± 0.0039 | 0.56 (inactive)
15 | Cc1ccc(C(C)C)c(Oc2ccccc2NC(=O)c2cc(I)cc(I)c2O)c1 | 0.995 ± 0.066 | 0.985 ± 0.082 | 0.924 ± 0.071 | 0.915 ± 0.035 | 1.44 ± 0.092 | 1.27 ± 0.25 | 1 (active)
16 | Cc1ccc(C2=NN3C(=N)C(=Cc4c[nH]c5ccccc45)C(=O)N=C3S2)cc1 | 0.997 ± 0.079 | 1.03 ± 0.065 | 0.932 ± 0.058 | 0.974 ± 0.024 | 1.38 ± 0.2 | 1.12 ± 0.21 | 1.01 (active)
17 | C(=C\c1ccccc1)/CN1CCN(C(c2ccccc2)c2ccccc2)CC1 | 1.14 ± 0.16 | 0.957 ± 0.37 | 0.989 ± 0.065 | 0.828 ± 0.028 | 1.23 ± 0.44 | 1.33 ± 0.1 | 0.979 (active)
18 | C[C@@H](O[C@H]1OCCN(Cc2n[nH]c(=O)[nH]2)[C@H]1c1ccc(F)cc1)c1cc(C(F)(F)F)cc(C(F)(F)F)c1 | 0.545 ± 0.086 | 0.634 ± 0.031 | 0.806 ± 0.073 | 0.961 ± 0.045 | 1.29 ± 0.084 | 1.04 ± 0.09 | 1.02 (active)
19 | Cc1ccccc1C(=O)N(Cc1cccnc1)c1nc2c(F)cccc2s1 | 0.288 ± 0.019 | 0.749 ± 0.063 | 0.645 ± 0.038 | 1.34 ± 0.06 | 1.06 ± 0.11 | 0.952 ± 0.093 | 0.984 (active)
20 | Cc1ccc(C)c(Cc2cc([N+](=O)[O-])ccc2C)c1 | 0.287 ± 0.023 | 0.436 ± 0.081 | 0.726 ± 0.026 | 1.28 ± 0.081 | 1.01 ± 0.084 | 1.57 ± 0.28 | 0.996 (active)
21 | O=C(O)c1cccnc1C(=O)O | 1.03 ± 0.087 | 1.04 ± 0.07 | 0.971 ± 0.022 | 0.941 ± 0.052 | 0.981 ± 0.12 | 0.867 ± 0.07 | 1 (active)
22 | O=C(CC1(Cc2ccc(I)cc2)C(=O)c2ccccc2C1=O)c1ccccc1 | 0.803 ± 0.073 | 0.876 ± 0.046 | 1.02 ± 0.091 | 0.953 ± 0.044 | 1.42 ± 0.12 | 1.59 ± 0.17 | 0.996 (active)
23 | Cc1ccc(NC(=O)c2ccccc2Oc2ccccc2)cc1 | 0.689 ± 0.055 | 1.1 ± 0.097 | 1.24 ± 0.059 | 0.881 ± 0.08 | 1.09 ± 0.14 | 1.76 ± 0.41 | 1 (active)
24 | COc1cccc2c1C(=O)c1c(O)c3c(c(O)c1C2=O)C[C@@](O)(C(C)=O)C[C@@H]3O[C@H]1C[C@H](N)[C@H](O)[C@H](C)O1.Cl | 0.115 ± 0.0076 | 0.0574 ± 0.0063 | 0.0998 ± 0.0052 | 0.0163 ± 0.004 | 0.0195 ± 0.0046 | 0.0153 ± 0.0037 | 0.0601 (inactive)
25 | Cc1cn([C@@H]2C[C@@H](O)[C@H](CO)O2)c(=O)[nH]c1=O | 1.12 ± 0.086 | 0.998 ± 0.054 | 1.01 ± 0.065 | 1.09 ± 0.18 | 0.886 ± 0.04 | 0.82 ± 0.15 | 1.01 (active)
26 | N#Cc1cc(-c2n[nH]c(-c3ccncc3)n2)ccn1 | 0.998 ± 0.19 | 1.06 ± 0.32 | 0.958 ± 0.077 | 0.891 ± 0.035 | 1.13 ± 0.25 | 1.12 ± 0.28 | 1 (active)
27 | O=C(NCCN1CCOCC1)c1cc2nc(-c3ccccc3)cc(C(F)(F)F)n2n1 | 0.898 ± 0.078 | 1.06 ± 0.091 | 0.933 ± 0.061 | 0.607 ± 0.033 | 1.09 ± 0.098 | 1.01 ± 0.09 | 1 (active)
